This note sets out measurements from PubChem BioAssay (NCI).

Some test systems named below: NCI-H23 lung; NCI-H226 lung; NCI-H322M lung; HOP-62 NSCLC; NCI-H460 lung; HOP-92 NSCLC; NCI-H522 lung; A549/ATCC NSCLC; 786-0 renal; COLO 205 colon; DU-145 prostate; K-562 leukemia; MALME-3M melanoma; MDA-MB-231 breast; RXF 393 renal; SF-268 CNS; SF-295 CNS; UACC-257 melanoma; M14 melanoma; SF-539 CNS.
Experiment in all cases: NCI-60 one-dose screen, 48 h (100 = growth as untreated, 0 = no growth, -100 = all killed)
Holding throughout (conditions): 10 µM unless noted

Molecules are shown by their SMILES. This is part of a sample that, as a whole, favours compounds with a hit. Of some 83,000 tested, about 20% had one in any assay.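 Step 1: grow cells in 96-well plates. Step 2: add test compound at a single concentration. Step 3: incubate 48 h. Step 4: record percent growth.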 Values without a mark were called inactive. Calls of active or inactive are those of the source. How the source made its calls: active means growth percent below 10; inactive means the rest.

`Nc1nc(=O)c2ccccc2s1`: the growth was 109% in the assay on NCI-H23 lung; 112% with NCI-H226 lung; 108% in the assay on NCI-H322M lung; 98.2% in the assay with HOP-62 NSCLC; 115% in the assay on NCI-H460 lung; 94.5% in the assay with HOP-92 NSCLC. For the same compound, the growth was 122% in the assay on NCI-H522 lung; 111% with A549/ATCC NSCLC; 103% with 786-0 renal; 107% with COLO 205 colon; 124% with DU-145 prostate; 122% in the assay with K-562 leukemia. Moreover, the growth is 110% in the assay on MALME-3M melanoma; 109% in the assay with MDA-MB-231 breast; 118% in the assay with RXF 393 renal; 113% in the assay with SF-268 CNS; 105% in the assay with SF-295 CNS; 118% in the assay on UACC-257 melanoma. For the same compound, the growth in the assay on M14 melanoma was 107%.
On to `OC(c1cc2cc(Br)ccc2c2cc(Br)ccc12)C1CCCCN1` (stereo unspecified), for which the growth in the assay with NCI-H23 lung is -75.4% (active); with NCI-H226 lung, -70.1% (active); in the assay with NCI-H322M lung it was -84.9% (active); in the assay on HOP-62 NSCLC, -84.1% (active); in the assay with NCI-H460 lung, -71.7% (active); in the assay on HOP-92 NSCLC, -88.9% (active). Further, the growth with NCI-H522 lung was -86.1% (active); with A549/ATCC NSCLC it was -81.3% (active); in the assay on 786-0 renal, -41.6% (active); in the assay on COLO 205 colon, -89.9% (active); in the assay with DU-145 prostate, -93.5% (active); in the assay with K-562 leukemia it was -72.2% (active). In addition, the growth in the assay with MALME-3M melanoma was -57.5% (active); in the assay on MDA-MB-231 breast, -73.5% (active); with RXF 393 renal, -94.1% (active); with SF-268 CNS, -84.5% (active); in the assay with SF-539 CNS it was -82.9% (active); in the assay with UACC-257 melanoma, -82.9% (active). For the same compound, the growth in the assay on M14 melanoma was -75.8% (active).
In the case of `Nc1ccc(C(=O)CSc2nc3ccccc3[nH]2)cc1`, the growth was 98.4% with NCI-H23 lung; 108% with NCI-H226 lung; 108% in the assay with NCI-H322M lung; 111% with HOP-62 NSCLC; 106% in the assay on NCI-H460 lung; 116% in the assay on HOP-92 NSCLC. Besides, the growth in the assay on NCI-H522 lung is 101%; in the assay with A549/ATCC NSCLC it was 99.8%; in the assay with 786-0 renal, 93.5%; in the assay with COLO 205 colon, 120%; in the assay with DU-145 prostate it was 103%; in the assay with K-562 leukemia, 103%. For the same compound, the growth with MALME-3M melanoma was 107%; in the assay on MDA-MB-231 breast it was 105%; with RXF 393 renal, 110%; in the assay with SF-268 CNS it was 99.4%; in the assay on SF-295 CNS it was 98.1%; in the assay on SF-539 CNS, 104%. For the same compound, the results for the growth in the assay with UACC-257 melanoma and in the assay on M14 melanoma were 107% and 108%, respectively.
`COc1ccc(C2C=C(c3ccc(OC)c(OC)c3)N=C3SC=C(C)N32)c(Br)c1` (stereo unspecified): the growth is 99.2% with NCI-H23 lung; 99.2% in the assay on NCI-H226 lung; 95.8% with NCI-H322M lung; 108% in the assay on HOP-62 NSCLC; 105% in the assay with NCI-H460 lung; 156% in the assay on HOP-92 NSCLC. The growth in the assay with NCI-H522 lung was 96.7%; in the assay on A549/ATCC NSCLC it was 103%; with 786-0 renal, 111%; in the assay on COLO 205 colon, 108%; in the assay on DU-145 prostate, 109%; in the assay on K-562 leukemia it was 96.5%. Moreover, the growth in the assay with MALME-3M melanoma was 99%; in the assay on MDA-MB-231 breast, 112%; with RXF 393 renal, 106%; in the assay on SF-268 CNS, 105%; in the assay with SF-539 CNS it was 93.6%; in the assay on UACC-257 melanoma, 117%. For the same compound, the growth in the assay on M14 melanoma is 101%.
Take `NC1N=C(SCC(=O)N2CCN(c3cc4c(cc3F)c(=O)c(C(=O)O)cn4C3CC3)CC2)NC(=O)/C1=C/c1ccc(Cl)cc1` (stereo unspecified): the growth in the assay with NCI-H23 lung is 103%; in the assay with NCI-H226 lung it was 106%; with NCI-H322M lung, 107%; in the assay with HOP-62 NSCLC, 103%; in the assay on NCI-H460 lung, 110%; with HOP-92 NSCLC, 114%. Further, the growth was 94.7% with NCI-H522 lung; 103% in the assay with A549/ATCC NSCLC; 103% in the assay with 786-0 renal; 115% in the assay on COLO 205 colon; 112% with DU-145 prostate; 99.2% in the assay with K-562 leukemia. The growth in the assay on MALME-3M melanoma was 108%; with MDA-MB-231 breast it was 104%; in the assay on RXF 393 renal it was 110%; in the assay with SF-268 CNS, 96.2%; in the assay with SF-295 CNS it was 94.4%; in the assay on SF-539 CNS, 97.8%. For the same compound, the growth in the assay with UACC-257 melanoma was 105%; in the assay with M14 melanoma, 104%.
As for `Cc1ccc(/C=C2\CN(C(=O)CCN3CCC(=NO)CC3)C/C(=C\c3ccc(C)cc3)C2=O)cc1`, the growth in the assay on NCI-H23 lung is 7.62% (active); in the assay on NCI-H226 lung, 81%; in the assay with NCI-H322M lung, 16.8%; with HOP-62 NSCLC, 46.9%; in the assay with NCI-H460 lung, -42.5% (active); in the assay with HOP-92 NSCLC it was 72.2%. Also, the growth is -28.6% (active) in the assay on NCI-H522 lung; 50.8% in the assay on A549/ATCC NSCLC; -15.5% (active) in the assay with 786-0 renal; -35.4% (active) with COLO 205 colon; 21.6% in the assay with DU-145 prostate; 4.38% (active) with K-562 leukemia. Moreover, the growth with MALME-3M melanoma was -27.6% (active); with MDA-MB-231 breast, -13.8% (active); in the assay with RXF 393 renal it was -77.7% (active); in the assay on SF-268 CNS, 12.9%; with SF-295 CNS it was -1.83% (active); in the assay with SF-539 CNS it was -18% (active). Besides, the results for the growth with UACC-257 melanoma and in the assay on M14 melanoma were 44.9% and 5.63% (active), respectively.
As to `O=C(c1c[nH]c(=O)c(-c2ccccc2)c1)c1ccccc1O`, the growth in the assay with NCI-H23 lung is 91.7%; in the assay on NCI-H226 lung, 88.7%; in the assay with NCI-H322M lung, 82.7%; with HOP-62 NSCLC it was 86.3%; in the assay on NCI-H460 lung, 96.1%; in the assay with HOP-92 NSCLC, 70.2%. Besides, the growth with NCI-H522 lung was 87.2%; in the assay on A549/ATCC NSCLC, 93.5%; in the assay on 786-0 renal it was 88.2%; in the assay with COLO 205 colon it was 98.1%; in the assay with DU-145 prostate it was 99.7%; with K-562 leukemia it was 78.4%. The growth is 92.5% in the assay on MALME-3M melanoma; 98.5% with MDA-MB-231 breast; 82.1% in the assay with RXF 393 renal; 91.5% in the assay on SF-268 CNS; 92.2% in the assay with SF-295 CNS; 108% in the assay with SF-539 CNS. Moreover, the growth with UACC-257 melanoma was 85.7%; in the assay with M14 melanoma, 105%.
For the compound `CC(C)OC(=O)N1CCOCC1`, the growth in the assay with NCI-H23 lung was 98.1%; with NCI-H226 lung it was 101%; in the assay with NCI-H322M lung it was 106%; in the assay with HOP-62 NSCLC it was 98.9%; in the assay on NCI-H460 lung, 107%; in the assay on HOP-92 NSCLC, 92.2%. Besides, the growth with NCI-H522 lung was 95.9%; with A549/ATCC NSCLC, 103%; in the assay on 786-0 renal, 104%; in the assay with COLO 205 colon it was 101%; with DU-145 prostate, 104%; in the assay on K-562 leukemia, 123%. Besides, the growth with MALME-3M melanoma is 94.7%; with MDA-MB-231 breast it was 90.8%; in the assay on RXF 393 renal, 116%; with SF-268 CNS, 99.7%; in the assay with SF-295 CNS it was 113%; in the assay on UACC-257 melanoma it was 97.1%. Also, in the assay with M14 melanoma, the growth is 103%.
